Most compounds without a hit are left out; they make up all but 7% or so of the library.
rCAG RNA binder: r(CAG) repeat RNA binding; actives 1.3% (n = 370,000); inhibition, % at 3 µM; TO-PRO-1 dye displacement fluorescence; AID 651821;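 active = inhibition above the plate cutoff, the mean of all test compounds on that plate plus 3 SD, cut at about 35% in these data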;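 note: 0% = DMSO alone and 100% = 100 µM mitoxantrone as full dye displacement; higher means more dye released from RNA so lower well fluorescence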
ADAM10 inh: inhibitors of human ADAM10. recombinant ADAM10, EDANS/DABCYL FRET peptide cleavage, 3 h. O14672. actives 0.62% (n = 370,000). inhibition, % at 7 µM. AID 720582;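 active = inhibition above a per-campaign cutoff equal to the mean of compounds falling between control-based bounds plus 3 SD, cut at about 20% in these data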;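 note: 0% = DMSO wells while the 100% control is not disclosed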
Target sequence (O14672 214-748 limits assumed): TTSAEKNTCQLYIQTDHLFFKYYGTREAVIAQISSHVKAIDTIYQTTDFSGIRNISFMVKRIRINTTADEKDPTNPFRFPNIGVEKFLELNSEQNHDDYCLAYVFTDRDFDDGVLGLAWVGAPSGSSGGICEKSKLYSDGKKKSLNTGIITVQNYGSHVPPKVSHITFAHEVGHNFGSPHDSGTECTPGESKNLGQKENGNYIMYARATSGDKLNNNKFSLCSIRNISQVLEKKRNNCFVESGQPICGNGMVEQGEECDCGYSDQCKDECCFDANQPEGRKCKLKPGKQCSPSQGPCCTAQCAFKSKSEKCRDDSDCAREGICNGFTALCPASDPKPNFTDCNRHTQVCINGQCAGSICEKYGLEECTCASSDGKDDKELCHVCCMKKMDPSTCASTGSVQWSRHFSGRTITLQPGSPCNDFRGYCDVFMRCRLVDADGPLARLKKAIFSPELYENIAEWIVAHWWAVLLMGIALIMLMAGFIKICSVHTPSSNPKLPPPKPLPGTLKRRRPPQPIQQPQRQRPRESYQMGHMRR
ADAM17 inh: inhibitors of human ADAM17; recombinant ADAM17, EDANS/DABCYL FRET peptide cleavage; actives 0.83% (n = 370,000); inhibition, % at 6.95 µM; P78536;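 active = inhibition above the mean of compounds lying between control limits plus 3 SD, set per campaign, cut at about 8.5% in these data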;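 note: 0% = DMSO-only wells as the low control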
KLK7 zymogen act: activates the human kallikrein-7 zymogen; P49862; purified proKLK7, EDANS-DABCYL substrate fluorescence; 100% is mature enzyme control, 0% vehicle; activation, % at 7 µM; actives 0.9% (n = 370,000); AID 652039;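 active = activation above the mean of all tested compounds plus 3 SD, computed per campaign excluding outliers beyond control limits, cut at about 13% in these data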
AHR activator: human AHR activation; P35869; actives 2.5% (n = 320,000); AHR-responsive luciferase reporter cells, luminescence; activation, % at 5 µM; in the data active = activation above about 47%;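 note: 0% = vehicle wells and 100% = reference agonist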
GRIN3A LBD mod: modulates the human NR3A ligand-binding domain | NR3A LBD differential scanning fluorimetry, Tm shift; 0% = protein alone, 100% = glycine-bound protein | Tm shift relative to glycine control, % at 25 µM | actives 2.5% (n = 340,000);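 active = melting temperature shift of at least 10% of the positive control shift, at one fixed dose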
AHR act confirm: confirmation of human aryl hydrocarbon receptor activators | shares compounds with AHR activator | human cells, AHR-responsive luciferase reporter, luminescence | activation, % at 9 µM | actives 87% (n = 2,300); in the data active = activation above about 49%;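 note: HepG2 hepatoma cells carrying a DRE-driven firefly luciferase reporter; 0% = vehicle wells and 100% = reference agonist wells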
PXR act counter: activates human PXR in AHR activator counter-screen; cell-based PXR reporter, luciferase luminescence; actives 88% (n = 2,300); activation, % at 11.6 µM; shares compounds with AHR activator; in the data active = activation above about 11%;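 note: human hepatoma DPX-2 cells expressing full-length human PXR; 0% = DMSO and 100% = reference agonist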
Starred values were filed as active, the others as inactive; i = inactive; . = no result shown.

SMILES	rCAG RNA binder	ADAM10 inh	ADAM17 inh	KLK7 zymogen act	AHR activator	GRIN3A LBD mod	AHR act confirm	PXR act counter
C=CCNC(=O)c1onc(CSc2cccc(Cl)c2)c1C(=O)O	24	-11	0	-1	2	-2	.	.
CC(C)CNc1cccc2c1S(=O)(=O)N(Cc1cn(Cc3cccc(F)c3)nn1)Cc1ccccc1O2	7	-14	-2	-5	.	.	.	.
COC(=O)[C@]12C[C@H](CC(=O)NCC34CC5CC(CC(C5)C3)C4)C(=O)N(Cc3ccc4c(c3)OCO4)C1=C[C@H](C(C)(C)C)O[C@@H]2C	6	0	-3	1	.	.	.	.
O=C(NC(=S)Nc1ccc(Cl)cc1)c1ccccc1	-2	5	-2	0	15	1	.	.
COc1ccc(S(=O)(=O)NNC(=O)c2cc3c4ccccc4n(C)c3s2)cc1	10	-8	1	0	110*	0	98*	246*
CC(C)C[C@H](NC(=O)c1ccc(Cl)cc1Cl)C(=O)N1CCC[C@H]1C(=O)NCc1ccccc1	-2	-14	-6	0	.	.	.	.
Cc1cc(OCCn2ccnc2)cc(C)c1Cl	-6	-6	-3	0	80*	-3	55*	16*
O=C(Nc1nc(Cc2ccccc2)c(Cc2ccccc2)n1Cc1ccccc1)c1ccccc1	8	-3	2	-11	.	.	.	.
O=C1NC(=Nc2ccccc2)/C(=C/c2ccco2)S1	10	-17	-4	-2	84*	-2	34	20*
O=C(Cc1ccc(F)cc1)Nc1nc(-c2ccc(F)c(F)c2)cs1	2	6	2	0	.	-1	.	.
Cc1ccc(S(=O)(=O)N2CC3C(=O)C[C@@H](c4ccccc4)N(S(=O)(=O)c4cccc(Cl)c4)C3CC2c2ccccc2)cc1 (stereo not given in full)	15	-5	-1	0	.	.	.	.
O=C(N[C@H](C(=O)N1CCC[C@H]1C(=O)NCCc1ccccc1Cl)C1CCCCC1)c1ccc(Cl)c(Cl)c1	8	-4	0	1	.	.	.	.
Cc1ccccc1N1CCN(C2=Nc3ccccc3Sc3ccccc32)CC1	6	-6	-2	-1	.	.	.	.
O=S(=O)(c1ccc(CN2CCOCCOCCN(Cc3ccc(S(=O)(=O)C(F)(F)F)cc3)CCOCC2)cc1)C(F)(F)F	.	5	1	.	.	.	.	.
C[C@H](CO)N1C[C@H](C)[C@@H](CN(C)C(=O)Nc2ccc(C(F)(F)F)cc2)Oc2ccc(NC(=O)Nc3ccccc3)cc2C1=O	5	16	7	1	3	7	.	.
COCCN(CCOC)C(=O)c1cc2c(=O)n3ccccc3nc2s1	2	i	-232	9	5	1	.	.
Nc1nc(Nc2ccc(Cl)cc2)nc(NCCO)c1[N+](=O)[O-]	1	2	1	0	111*	-1	193*	25*
CSc1ccc(CN2CCC(C)(Oc3ccc(C(C)=O)cc3)C2)cc1 (stereo not given)	0	-1	-1	0	.	.	.	.
COc1ccc(CCNc2nc(-c3ccccn3)cs2)cc1OC	-5	-8	-3	0	85*	2	80*	27*
CC1=NN(c2ccc(C(=O)O)cc2)C(=O)/C1=C/c1ccc(-c2ccccc2F)o1	.	.	.	.	1	.	.	.
O=C(Nc1cccc(-c2cn3ccsc3n2)c1)c1ccccc1	3	3	-2	1	82*	21*	72*	14*
Cn1ccc2cc3c(cc21)CCN3C(=O)Nc1cccnc1	18	-82	-28	-3	118*	-7	83*	31*
CCN(CC)CCNc1nc2cc(OC)c(OC)cc2c2nc(-c3ccccc3)nn12	3	-265	-73	5	90*	2	17	5
COc1cc2c(cc1NC(=O)Nc1ccc(C)cc1)oc1ccccc12	22	-24	-10	-4	87*	29*	98*	.
COc1ccc2nc(NN=Cc3cccc(C)n3)cc(C)c2c1	3	-34	-12	-9	.	.	.	.
SMILES	rCAG RNA binder	ADAM10 inh	ADAM17 inh	KLK7 zymogen act	AHR activator	GRIN3A LBD mod	AHR act confirm	PXR act counter
CN(C)c1cc(N/N=C\c2ccccc2)nc(N(C)C)n1	-4	-10	-4	0	54*	-3	.	.
CCCc1cc(=O)oc2cc(C)cc(OCC(=O)Nc3cccnc3)c12	1	-150	-39	0	116*	-3	82*	26*
CCCN1C(=O)c2ccc(C(=O)Nc3cc(C)ccc3O)cc2C1=O	6	19	5	0	47	-1	.	.
O=C1CSC(c2ccc(F)cc2)N1c1nc2ccccc2s1 (stereo not given)	1	6	1	-1	149*	-5	98*	63*
COc1cc(/C=N/NC(=O)c2cccnc2)cc2c1OCO2	-4	-1	-1	0	88*	-27	78*	.
COc1ccc(OC)c2c1C(=O)C(Cl)=C(Cl)C2=O	1	-2	-3	7	137*	-23	-4	-7
CN(CCO)c1cccc2c1S(=O)(=O)N(Cc1cn(Cc3ccccc3C(F)(F)F)nn1)Cc1ccccc1O2	5	-11	-3	0	.	.	.	.
Cc1cc(N/N=C/c2ccccc2O)c2ccccc2n1	16	-1	0	-1	107*	-8	124*	13*
Cc1ccc(NC(=O)C2CCN(c3nnc(-n4cccc4)s3)CC2)c(C)c1	9	4	1	0	.	.	.	.
CC1=NN(C(N)=S)C(=O)C1N=Nc1cccc(Cl)c1C (stereo not given)	5	-1	-2	-1	138*	9	139*	16*
c1nc(NCC2CC2)c2cc(-c3ccc4c(c3)OCO4)ccc2n1	.	-149	-61	.	.	.	.	.
COc1ccc(C(=O)N/N=C/c2ccc3cccc(OCc4ccccc4)c3n2)cc1	3	i	-335	-427	81*	-1	81*	22*
Cc1ccc2nc(SCC(=O)Nc3ccc(F)c([N+](=O)[O-])c3)[nH]c2c1	13	17	8	-1	99*	9	114*	27*
COc1ccc(N=Nc2nc3cc(Br)c(Br)cc3n2C)c(OC)c1	-137	-1	-4	0	83*	-11	57*	18*
C[C@H](CO)N1C[C@H](C)[C@@H](CN(C)S(=O)(=O)c2ccc(F)cc2)Oc2c(NC(=O)Nc3ccc(C(F)(F)F)cc3)cccc2C1=O	5	14	6	0	-1	20*	.	.
CC(CCN1CCC(C(O)(c2ccccc2)c2ccccc2)CC1)Oc1cccc(Cl)c1 (stereo not given)	4	6	1	1	.	.	.	.
COC(=O)C1CN(Cc2ccc(OC)cc2)CCS(=O)(=O)N1Cc1ccc(C(F)(F)F)cc1 (stereo not given)	-1	14	5	0	.	.	.	.
COc1cccc(C(=O)N/N=c2/oc3ccccc3cc2C(N)=O)c1	-2	-5	1	-1	18	1	.	.

Assay outcomes (PubChem)
